High-throughput results deposited in PubChem by several laboratories.
Compounds with a hit are over-represented: about 3.8% of the library has one in this group of screens.
PAFAH1B3 inh: inhibitors of human PAFAH1B3. Q15102. recombinant PAFAH1B3, FP-rhodamine probe, fluorescence polarization. inhibition, % at 3.39 µM. 340,000 tested, 0.28% active. AID 492972;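 active = inhibition above the screen-wide average of all tested compounds plus 3 SD, cut at about 25% in these data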;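 note: 0% = enzyme with DMSO only and 100% = wells lacking PAFAH1B3 protein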
Target sequence (Q15102 whole entry, looked up): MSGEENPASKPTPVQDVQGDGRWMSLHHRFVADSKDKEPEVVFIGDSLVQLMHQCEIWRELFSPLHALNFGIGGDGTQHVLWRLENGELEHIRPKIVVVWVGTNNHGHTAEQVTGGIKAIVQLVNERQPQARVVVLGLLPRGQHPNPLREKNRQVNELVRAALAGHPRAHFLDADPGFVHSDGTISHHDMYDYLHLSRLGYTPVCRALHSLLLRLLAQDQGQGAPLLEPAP
PAFAH2 FP inh: inhibitors of human PAFAH2. 340,000 tested, 0.99% active. Q99487. AID 492956. inhibition, % at 3.39 µM. recombinant PAFAH2, FP-rhodamine activity probe, fluorescence polarization;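 active = inhibition above the mean over all tested compounds plus 3 SD, cut at about 30% in these data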;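 note: inhibitors block probe labeling of enzyme so polarization drops; 0% = enzyme with DMSO and 100% = wells lacking PAFAH2 protein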
DSG3 Ab inh: human desmoglein-3 autoantibody binding inhibition; binding (percent of control), % at 10 µM; AID 588358; DSG3-coupled beads, scFv-anti-DSG3-GFP binding, flow cytometry; hits give low values; 310,000 tested, 0.48% active; P32926;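 active = binding more than 3 SD below its plate's average and above zero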;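 note: hits lower antibody fragment binding to DSG3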
PAFAH1B2 FP inh: inhibitors of human PAFAH1B2 | 340,000 tested, 1.2% active | P68402 | inhibition, % at 3.39 µM | AID 492953 | recombinant PAFAH1B2, FP-rhodamine activity probe, fluorescence polarization;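 active = inhibition above the mean of all tested compounds plus 3 SD, cut at about 24% in these data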;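 note: 0% = enzyme with DMSO and 100% = wells lacking PAFAH1B2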
Target sequence (P68402 whole entry, looked up): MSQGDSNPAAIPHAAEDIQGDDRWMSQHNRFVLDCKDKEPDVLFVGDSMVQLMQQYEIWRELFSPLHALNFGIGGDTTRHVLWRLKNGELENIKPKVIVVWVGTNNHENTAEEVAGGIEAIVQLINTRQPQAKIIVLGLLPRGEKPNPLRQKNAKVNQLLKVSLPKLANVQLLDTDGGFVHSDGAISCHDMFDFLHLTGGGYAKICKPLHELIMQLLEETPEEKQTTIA
pPAFAH inh: pPAFAH (human) enzyme inhibition. recombinant pPAFAH, FP-rhodamine probe fluorescence polarization. inhibition, % at 3.39 µM. 330,000 tested, 1.5% active. AID 463082;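 active = inhibition above the mean inhibition across the screen plus 3 SD, cut at about 25% in these data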;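 note: inhibitors block binding of the rhodamine activity-based probe so polarization drops; 0% = enzyme with DMSO and 100% = wells lacking pPAFAH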
PfM18AAP inh: blocks P. falciparum M18 aspartyl aminopeptidase; AID 1822; inhibition, % at 7.35 µM; recombinant PfM18AAP, H-Glu-NHMec fluorogenic cleavage; 290,000 tested, 1.2% active;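 active = inhibition above the campaign mean inhibition over all tested compounds plus 3 SD, cut at about 28% in these data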;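 note: 0% = plate median of test compound wells and 100% = 2 mM ZnCl2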
* hit, by the source's call; . = no result shown.

SMILES	PAFAH1B3 inh	PAFAH2 FP inh	DSG3 Ab inh	PAFAH1B2 FP inh	pPAFAH inh	PfM18AAP inh
On1c(-c2ccccc2)nc2ncccc21	12	-3	73*	6	1	2
O=C(COC(=O)C1(c2ccc(F)cc2)CCCC1)N1CCc2ccccc21	6	-1	102	28*	-6	-5
NC(=O)C1CC12c1ccccc1-c1ccccc12 (stereo unspecified)	-3	1	91	6	2	13
COc1ccc(C(C(=O)NC2CCCCC2)N(Cc2cccs2)C(=O)Cc2c[nH]c3ccccc23)cc1 (stereo unspecified)	13	4	30*	11	0	-4
CC1(c2ccc(OC(F)F)cc2)NC(=O)N(CC(=O)Nc2ccc3[nH]c(=O)[nH]c3c2)C1=O (stereo unspecified)	0	1	108	2	28*	.
Cc1c(NC(=O)C23CC4CC(CC(C)(C4)C2)C3)c(=O)n(-c2ccccc2)n1C	4	50*	100	35*	3	-10
CCCNC(=O)CCn1nc(-c2ccc(Cl)cc2)c2ccccc2c1=O	7	6	80*	11	3	13
COc1cc(NC(=O)CN2c3cccc4cccc(c34)S2(=O)=O)cc(OC)c1OC	-2	3	.	-4	5	1
COc1ccc(C(=O)CSc2ccc(-c3ccco3)nn2)cc1	9	4	108	5	4	-26
COCCn1c(C)c(C)c(S(=O)(=O)c2ccccc2)c1N	41*	59*	97	41*	13	8
CCC(=O)Nc1cc(C)c(NC(=O)C23CC4CC(CC(C4)C2)C3)cn1	-2	5	98	32*	-2	-1
COc1ccc(OCC(=O)OCC(=O)Nc2cc(S(=O)(=O)N3CCOCC3)ccc2Cl)cc1	9	3	115	5	29*	.
CC(C)(C)NC(=O)COC(=O)c1ccc(Cl)nc1	-1	2	97	-3	6	1
N#C/C(=C(/O)CN1CCN(c2ccccc2F)CC1)c1nc(-c2ccc(Cl)cc2)cs1	-2	10	60*	7	15	4
CC1CCN(S(=O)(=O)c2cccc(C(=O)NCc3cccs3)c2)CC1	0	5	104	27*	-2	-1
O=[N+]([O-])c1ccc(CP(=O)(c2ccccc2)c2ccccc2)cc1	-2	0	132	-3	.	-2
O=c1oc2c(-c3cccc(F)c3)cc(O)cc2s1	11	-12	103	13	27*	26
COc1cc(C(=O)NC(C)c2ccccc2)ccc1OCC(=O)N1CCOCC1 (stereo unspecified)	-3	-2	.	-1	0	.
O=C(NCC1CCCN(Cc2ccc3nonc3c2)C1)c1ccc(F)cc1 (stereo unspecified)	7	3	99	3	2	-3
OCCNC(=S)NCCc1ccccc1	-1	3	105	1	5	0
O=c1[nH]c2c(s1)C(c1ccc(O)cc1)C1C3CCC(C3)C1S2 (stereo unspecified)	6	-2	103	27*	10	2
CC(CC(=O)NCCc1ccc(Cl)cc1)S(=O)(=O)c1ccc2c(c1)NC(=O)CO2 (stereo unspecified)	3	4	.	30*	4	0
COc1ccc(OCc2cccc(C(=O)NN)c2)cc1	3	-7	102	5	7	-1
CC(=O)N1C(c2ccccc2)CC(=O)OC1c1ccc2c(c1)OCO2 (stereo unspecified)	-1	1	.	-4	-4	2
CC(C)Cc1nnc(NC(=O)CCC(=O)NC2CCCc3ccccc32)s1 (stereo unspecified)	1	-6	109	3	6	-5
SMILES	PAFAH1B3 inh	PAFAH2 FP inh	DSG3 Ab inh	PAFAH1B2 FP inh	pPAFAH inh	PfM18AAP inh
Cc1ccc(S(=O)(=O)N2CCN(c3c([N+](=O)[O-])cc(C(F)(F)F)cc3[N+](=O)[O-])CC2)cc1	2	-2	96	2	2	-5
CS(=O)(=O)Nc1ccc2c(c1)[C@H]1C[C@H](CC(=O)NCc3ccccc3)O[C@H](CO)[C@H]1O2	.	.	102	.	.	.
Cc1cccc2cc(COC(=O)C3CCCCC3)c(=O)[nH]c12	5	8	-4.6*	4	0	-2
O=C(Nc1cc(Cl)c(Cl)cc1Cl)c1cccnc1	4	1	103	-4	3	0
COc1cc(CN2CCN(C(=O)CC(C)C)CC2)c([N+](=O)[O-])cc1OC	2	-1	108	5	6	18
CCOC(=O)C1=C(C)N=c2s/c(=C/c3ccco3)c(=O)n2C1c1cccc(OC)c1 (stereo unspecified)	.	.	.	.	33*	16
COc1cccc2c1nc(C)c1cc(C)oc12	3	-4	106	-2	-4	-4
CCCN1CCN(CCCNC(=O)CN2C(=O)COc3ccc(C(C)(C)C)cc32)CC1	.	.	104	.	.	.
CC1(C)CC(=O)c2sc(NS(=O)(=O)c3ccc(Br)cc3)nc2C1	6	9	106	27*	-23	-2
O=c1c(Sc2ccccc2)c(C(F)(F)F)[nH]n1-c1ccccc1	-1	4	97	29*	7	4
Clc1ccc(C(c2cccs2)N2CCNCC2)cc1 (stereo unspecified)	.	.	99	.	.	.
CCN1CCN(S(=O)(=O)c2ccc(Cl)c(C(=O)NC3CCCCC3)c2)CC1	5	-1	102	28*	1	.
O=C(NN=C1CCCC1)c1ccc(Cl)cc1	2	0	102	4	-6	-10
CCOC(=O)c1ccc(NC(=S)NNC(=O)c2cc(-c3cccnc3)nc3ccccc23)cc1	16	1	111	10	30*	-7
O=C(NNC(=O)c1ccccc1F)c1cccc(-n2cccc2)c1	0	13	93	2	26*	.
CCC(Sc1nnc(-c2ccco2)n1C)C(=O)Nc1nnc(C)s1 (stereo unspecified)	3	-9	.	-1	1	2
COc1cc(CNCCSc2nnnn2C)cc(Br)c1OCc1ccccc1F	-3	-1	109	1	8	2
CCOC(=O)c1cc([N+](=O)[O-])cc([N+](=O)[O-])c1Sc1ncnc2nc[nH]c12	12	8	86	2	.	.
CCN(CC)CCn1c(=S)[nH]c2cc(C(=O)NCc3ccccc3Cl)ccc2c1=O	10	15	.	1	1	4
N=c1c(S(=O)(=O)c2ccc(Br)cc2)cc2c(=O)n3ccccc3nc2n1CCN1CCOCC1	-4	6	96	41*	.	.
Nc1c(C(=O)OCC(=O)Nc2ccc(Cl)cc2[N+](=O)[O-])[nH]c(=O)[nH]c1=O	2	-4	99	1	33*	4
COc1cc2[nH]c(=S)nc(NCc3ccccc3)c2cc1OC	8	9	99	2	5	5
O=C(Nc1nc2ccccc2s1)C1CCN(S(=O)(=O)c2cc([N+](=O)[O-])ccc2Cl)CC1	-4	1	96	0	4	28*
CCCCC1=CC2=CC(=O)C(C)(OC(=O)c3cnc4ccccc4n3)C(=O)C2=CO1 (stereo unspecified)	.	.	.	.	57*	.
